The source of these data is ChEMBL document CHEMBL3988442, “University of Dundee, Small-Polar-MMV Screening Library” (2021).

Holding throughout (set-up): scale not given: direction of the effect not stated beside the values
Test [1] has as its target Protein translocase subunit SecA (Escherichia coli (strain K12)) (UniProt P10408). In words: Assay to Identify E. coli SecA ATPase Inhibitors. It counts as functional. As to conditions: 30 µM.
In test [2] the target is T1, Ubiquitin-activating enzyme e1, putative (Leishmania donovani (strain BPK282A1)) (UniProt E9BSI1).
T1 sequence (whole entry): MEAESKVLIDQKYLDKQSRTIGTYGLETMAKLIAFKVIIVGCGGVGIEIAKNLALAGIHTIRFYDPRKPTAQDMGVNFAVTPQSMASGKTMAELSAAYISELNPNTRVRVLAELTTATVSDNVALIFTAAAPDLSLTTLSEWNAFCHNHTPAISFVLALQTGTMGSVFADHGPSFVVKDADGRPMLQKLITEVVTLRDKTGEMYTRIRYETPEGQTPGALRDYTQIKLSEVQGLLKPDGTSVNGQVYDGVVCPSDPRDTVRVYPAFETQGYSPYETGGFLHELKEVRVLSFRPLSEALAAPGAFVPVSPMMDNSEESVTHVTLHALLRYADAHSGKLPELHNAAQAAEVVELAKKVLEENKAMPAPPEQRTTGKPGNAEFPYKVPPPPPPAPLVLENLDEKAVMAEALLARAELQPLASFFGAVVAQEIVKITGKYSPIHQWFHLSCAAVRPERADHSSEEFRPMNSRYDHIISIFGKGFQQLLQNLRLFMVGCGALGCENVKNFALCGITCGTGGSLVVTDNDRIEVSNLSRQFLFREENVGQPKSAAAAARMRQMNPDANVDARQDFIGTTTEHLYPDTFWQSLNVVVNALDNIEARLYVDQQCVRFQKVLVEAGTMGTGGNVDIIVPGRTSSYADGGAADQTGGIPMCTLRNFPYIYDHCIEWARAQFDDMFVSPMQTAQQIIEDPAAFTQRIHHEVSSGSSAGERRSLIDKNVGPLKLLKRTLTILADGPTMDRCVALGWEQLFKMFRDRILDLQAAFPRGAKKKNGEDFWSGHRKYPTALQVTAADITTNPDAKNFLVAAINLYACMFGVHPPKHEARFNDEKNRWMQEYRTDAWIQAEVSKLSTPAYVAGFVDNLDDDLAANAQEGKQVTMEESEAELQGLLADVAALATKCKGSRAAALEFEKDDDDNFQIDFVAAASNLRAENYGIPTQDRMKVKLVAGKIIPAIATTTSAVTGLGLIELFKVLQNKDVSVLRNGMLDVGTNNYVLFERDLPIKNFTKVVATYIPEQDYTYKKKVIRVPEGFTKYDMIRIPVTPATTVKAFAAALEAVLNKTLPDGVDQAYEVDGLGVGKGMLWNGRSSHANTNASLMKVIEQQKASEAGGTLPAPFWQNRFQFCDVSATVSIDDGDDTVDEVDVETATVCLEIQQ
In words: Leishmania donovani Ubiquitin Activating Enzyme (LdE1). It is filed as functional. As to conditions: 30 µM.

Test [3] has as its target AMP-activated protein kinase, AMPK (Homo sapiens) (UniProt P54646+O43741+P54619+Q9UGJ0+Q9Y478+Q13131+Q9UGI9). In words: AMP-dependent Kinase enzyme assay. An in vitro enzyme assay that detects ADP turnover that is directly proportional to AMPK activity. This uses naive AMPK that is activated during the assay with MK-8722. It counts as functional. The following applies: 30 µM.

Test [4] concerns the target Sialic acid-binding Ig-like lectin 9 (Homo sapiens) (UniProt Q9Y336). In words: Hs-Siglec9 ALPHAscreen SOP 20170721. The following applies: 10 µM. Background: Bead proximity is the source of the signal in Alpha formats.
The next test relates to Trypanosoma cruzi. In words: Trypanosoma cruzi phosphomannomutase and mannose-1-phosphate guanylyltransferase assay. It is filed as functional. The following applies: 10 µM.
The target of test [5] is T2, Arginase-2, mitochondrial (Homo sapiens) (UniProt P78540).
T2 sequence (whole entry): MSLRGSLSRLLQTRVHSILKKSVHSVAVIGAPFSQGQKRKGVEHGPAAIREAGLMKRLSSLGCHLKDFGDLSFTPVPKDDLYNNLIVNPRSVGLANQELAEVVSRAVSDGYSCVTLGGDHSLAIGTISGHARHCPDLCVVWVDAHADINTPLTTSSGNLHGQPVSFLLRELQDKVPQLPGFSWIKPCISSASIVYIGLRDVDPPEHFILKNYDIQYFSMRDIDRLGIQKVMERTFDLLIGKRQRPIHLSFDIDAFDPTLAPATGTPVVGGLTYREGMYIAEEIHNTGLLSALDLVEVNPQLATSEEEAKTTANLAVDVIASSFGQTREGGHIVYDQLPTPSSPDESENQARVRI
In words: in vitro enzyme assay to detect the production of urea directly proportional to the activity of Arginase II. Further: in the data most compounds retested in dose-response had high values. The following applies: 33.3 µM. It counts as functional.

Test [6] deals with T3, Proteasome subunit beta (Trypanosoma cruzi) (UniProt O96673).
T3 sequence (whole entry): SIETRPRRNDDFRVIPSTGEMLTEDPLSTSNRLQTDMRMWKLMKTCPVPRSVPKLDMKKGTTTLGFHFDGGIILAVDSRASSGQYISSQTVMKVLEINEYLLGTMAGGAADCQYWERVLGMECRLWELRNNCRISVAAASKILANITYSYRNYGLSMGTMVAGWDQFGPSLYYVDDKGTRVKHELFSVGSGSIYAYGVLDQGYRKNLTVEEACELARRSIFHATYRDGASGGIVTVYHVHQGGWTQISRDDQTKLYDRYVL
In words: Trypanosoma cruzi proteasome chymotrypsin-like activity (TcProtChymo) assay. Further: in the data most compounds retested in dose-response had high values. It counts as functional. The following applies: 9.37 µM.

For the next test, the species on record is Homo sapiens. In words: To identify inhibition of the IFN signalling (Jak-Stat) pathway via expression of an eGFP reporter gene under the control of an IFN-stimulated response element (ISRE) containing MxA promoter. It is filed as functional. As to conditions: 30 µM.
The target in test [7] is T4, Tyrosyl-tRNA synthetase, putative (Trypanosoma cruzi (strain CL Brener)) (UniProt Q4DSP6).
T4 sequence (whole entry): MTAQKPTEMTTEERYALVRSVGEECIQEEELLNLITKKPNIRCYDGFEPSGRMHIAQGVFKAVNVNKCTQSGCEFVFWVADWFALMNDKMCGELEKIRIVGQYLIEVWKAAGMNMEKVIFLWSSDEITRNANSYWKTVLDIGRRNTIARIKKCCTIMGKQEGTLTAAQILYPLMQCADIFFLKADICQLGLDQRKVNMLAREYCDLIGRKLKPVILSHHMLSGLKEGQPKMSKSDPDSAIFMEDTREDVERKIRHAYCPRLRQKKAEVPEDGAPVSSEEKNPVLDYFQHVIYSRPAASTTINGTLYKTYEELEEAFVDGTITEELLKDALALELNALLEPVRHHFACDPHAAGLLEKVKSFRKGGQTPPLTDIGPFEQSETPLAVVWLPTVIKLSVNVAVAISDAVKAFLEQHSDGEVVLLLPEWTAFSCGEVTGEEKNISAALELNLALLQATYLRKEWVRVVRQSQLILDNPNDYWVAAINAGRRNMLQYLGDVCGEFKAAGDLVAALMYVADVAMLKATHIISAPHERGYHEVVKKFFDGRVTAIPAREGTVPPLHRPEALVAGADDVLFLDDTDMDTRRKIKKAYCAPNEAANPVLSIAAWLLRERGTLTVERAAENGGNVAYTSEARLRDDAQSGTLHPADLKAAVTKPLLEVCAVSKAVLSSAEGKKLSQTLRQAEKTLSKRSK
In words: Trypanosoma cruzi tyrosyl tRNA synthetase (TcYRS) _High Tyrosine SOP. Further: in the data most compounds retested in dose-response had high values. It is filed as functional. The following applies: 30 µM.

The target in test [8] is T4, Tyrosyl-tRNA synthetase, putative (Trypanosoma cruzi (strain CL Brener)). In words: Trypanosoma cruzi tyrosyl tRNA synthetase (TcYRS) SOP. It counts as functional. As to conditions: 30 µM.
Test [9] deals with Chromo domain-containing protein 1 (Saccharomyces cerevisiae (strain ATCC 204508 / S288c) (Baker's yeast)) (UniProt P32657). In words: ScCHD-1 Enzyme Inhibition Assay. Further: in the data most compounds retested in dose-response had high values. The following applies: 30 µM. It counts as functional.

For some of these results: Measured potencies and affinities stand elsewhere.

Protein translocase subunit SecA (Escherichia coli (strain K12)), sequence (P10408 whole entry): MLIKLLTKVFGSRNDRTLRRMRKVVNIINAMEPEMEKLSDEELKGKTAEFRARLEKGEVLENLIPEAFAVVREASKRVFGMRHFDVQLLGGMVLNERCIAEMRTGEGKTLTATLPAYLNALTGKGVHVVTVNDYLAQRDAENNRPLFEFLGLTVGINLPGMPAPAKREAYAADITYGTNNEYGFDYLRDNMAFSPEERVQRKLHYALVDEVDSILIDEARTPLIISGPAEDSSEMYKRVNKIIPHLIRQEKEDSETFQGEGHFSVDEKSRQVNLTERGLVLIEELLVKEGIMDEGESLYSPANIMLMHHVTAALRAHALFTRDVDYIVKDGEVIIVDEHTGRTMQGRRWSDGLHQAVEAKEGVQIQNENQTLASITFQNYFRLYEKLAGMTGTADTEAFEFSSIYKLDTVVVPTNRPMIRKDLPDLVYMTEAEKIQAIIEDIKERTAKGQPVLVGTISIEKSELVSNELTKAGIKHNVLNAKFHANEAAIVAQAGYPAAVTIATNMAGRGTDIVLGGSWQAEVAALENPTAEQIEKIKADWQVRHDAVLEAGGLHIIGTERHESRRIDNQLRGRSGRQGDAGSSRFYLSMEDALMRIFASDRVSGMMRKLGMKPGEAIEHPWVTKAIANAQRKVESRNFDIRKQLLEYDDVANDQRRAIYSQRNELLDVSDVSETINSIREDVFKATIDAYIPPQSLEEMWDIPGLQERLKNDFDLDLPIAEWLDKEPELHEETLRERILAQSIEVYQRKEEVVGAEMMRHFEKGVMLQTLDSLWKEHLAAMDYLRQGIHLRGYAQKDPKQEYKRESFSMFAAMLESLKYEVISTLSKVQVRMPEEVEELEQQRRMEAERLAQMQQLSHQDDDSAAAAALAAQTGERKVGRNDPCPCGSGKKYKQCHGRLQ
Chromo domain-containing protein 1 (Saccharomyces cerevisiae (strain ATCC 204508 / S288c) (Baker's yeast)), sequence (P32657 whole entry, the tested form may be a part): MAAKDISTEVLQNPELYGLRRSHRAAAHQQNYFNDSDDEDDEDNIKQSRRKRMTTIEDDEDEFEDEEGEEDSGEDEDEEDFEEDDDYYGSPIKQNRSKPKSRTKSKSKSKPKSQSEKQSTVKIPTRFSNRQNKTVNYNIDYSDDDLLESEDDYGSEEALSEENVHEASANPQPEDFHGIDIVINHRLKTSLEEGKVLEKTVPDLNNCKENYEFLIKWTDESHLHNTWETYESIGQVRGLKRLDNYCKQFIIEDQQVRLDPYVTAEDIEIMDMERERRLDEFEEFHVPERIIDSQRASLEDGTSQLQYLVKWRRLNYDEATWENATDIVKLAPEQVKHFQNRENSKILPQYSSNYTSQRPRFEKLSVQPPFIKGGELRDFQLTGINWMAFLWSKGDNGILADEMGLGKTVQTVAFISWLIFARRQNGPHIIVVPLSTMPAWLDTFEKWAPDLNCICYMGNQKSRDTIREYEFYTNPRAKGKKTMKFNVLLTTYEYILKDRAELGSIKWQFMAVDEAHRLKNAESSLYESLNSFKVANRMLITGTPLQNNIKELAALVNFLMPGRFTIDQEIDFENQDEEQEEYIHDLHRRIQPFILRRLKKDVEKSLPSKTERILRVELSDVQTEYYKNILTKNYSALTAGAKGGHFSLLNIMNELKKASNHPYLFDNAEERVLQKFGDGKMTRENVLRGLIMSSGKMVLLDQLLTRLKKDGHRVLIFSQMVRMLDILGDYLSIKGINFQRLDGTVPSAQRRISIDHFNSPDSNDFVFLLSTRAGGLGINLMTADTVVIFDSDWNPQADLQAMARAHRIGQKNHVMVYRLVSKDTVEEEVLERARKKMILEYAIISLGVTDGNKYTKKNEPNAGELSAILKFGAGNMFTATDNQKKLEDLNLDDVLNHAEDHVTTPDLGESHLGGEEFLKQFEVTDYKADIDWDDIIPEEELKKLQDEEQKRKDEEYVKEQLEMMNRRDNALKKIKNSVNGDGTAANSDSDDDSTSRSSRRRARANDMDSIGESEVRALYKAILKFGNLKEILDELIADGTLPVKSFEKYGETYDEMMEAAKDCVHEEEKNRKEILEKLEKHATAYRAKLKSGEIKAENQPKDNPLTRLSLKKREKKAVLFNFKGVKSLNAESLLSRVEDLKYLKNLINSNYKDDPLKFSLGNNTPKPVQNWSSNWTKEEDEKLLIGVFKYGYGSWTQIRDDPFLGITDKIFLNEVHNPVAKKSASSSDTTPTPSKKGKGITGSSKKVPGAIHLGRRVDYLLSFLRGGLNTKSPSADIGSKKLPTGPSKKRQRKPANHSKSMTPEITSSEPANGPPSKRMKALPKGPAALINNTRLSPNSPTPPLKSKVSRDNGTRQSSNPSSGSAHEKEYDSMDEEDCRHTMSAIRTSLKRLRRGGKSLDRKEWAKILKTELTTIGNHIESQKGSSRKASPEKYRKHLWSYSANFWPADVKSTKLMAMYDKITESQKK
Sialic acid-binding Ig-like lectin 9 (Homo sapiens), sequence (Q9Y336 whole entry): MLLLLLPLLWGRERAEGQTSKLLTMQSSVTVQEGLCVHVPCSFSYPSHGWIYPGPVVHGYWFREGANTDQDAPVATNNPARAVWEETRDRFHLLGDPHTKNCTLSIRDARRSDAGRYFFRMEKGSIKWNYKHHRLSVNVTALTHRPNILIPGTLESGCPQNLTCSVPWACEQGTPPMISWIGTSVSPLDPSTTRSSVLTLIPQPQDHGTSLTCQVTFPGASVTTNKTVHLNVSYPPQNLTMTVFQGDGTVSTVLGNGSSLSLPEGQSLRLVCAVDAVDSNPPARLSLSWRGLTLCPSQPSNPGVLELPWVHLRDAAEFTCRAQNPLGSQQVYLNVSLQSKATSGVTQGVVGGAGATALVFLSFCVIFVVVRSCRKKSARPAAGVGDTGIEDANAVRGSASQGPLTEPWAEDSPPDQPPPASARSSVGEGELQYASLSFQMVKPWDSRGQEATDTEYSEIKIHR

On to `Cc1nn(C)c(C)c1CNCc1ccnc(N2CCOCC2)c1`, for which the Percent Effect is -6.06% in test [1]; 1.27% in [2]; 2.39% in test [3]; -0.497% in test [4]; 2.56% in the test on Trypanosoma cruzi; -0.645% in test [5]. Further, the Percent Effect was -1.03% in test [6]; 24% in the test listed under Homo sapiens; -1.04% in test [7]; -2.53% in [8]; -31.5% in test [9].
Consider `Cc1ccc(C(NC(=O)[C@H]2CC[C@@H](O)CC2)c2cccnc2)cc1C` (stereo partly specified), for which the Percent Effect in test [1] is -7.06%; in test [2] it was 5.33%; in [3] it was 2.02%; in test [4] it was 2.58%; in the test on Trypanosoma cruzi, -1.07%; in [5], 4.17%. In addition, the Percent Effect in test [6] was 8.2%; in the test filed under Homo sapiens it was -9.12%; in test [7] it was 0.546%; in test [8], 8.64%; in test [9], -6.38%.
For the compound `CN(Cc1ccco1)C(=O)CN1CCCCC1Cn1cccn1` (stereo unspecified), the Percent Effect is 1.65% in [1]; 0% in test [2]; 6.46% in test [3]; -9.17% in [4]; -1.27% in the test with Trypanosoma cruzi; -2.74% in test [5]. For the same compound, the Percent Effect is 17.1% in test [6]; -30.8% in the test listed under Homo sapiens; 4.76% in test [7]; 9.41% in test [8]; -9.28% in test [9].
Consider `O=C1CC(c2ccc(C(=O)O)cc2)c2ncn(-c3cccc(F)c3)c2N1` (stereo unspecified), for which the Percent Effect was -3.41% in test [1]; 9.33% in test [2]; -61.2% in test [3]; -4.05% in test [4]; -4.13% with Trypanosoma cruzi; 7.57% in test [5]. Further, the Percent Effect was 13.3% in test [6]; -9.89% in the test listed under Homo sapiens; 10.6% in [7]; 15.4% in [8]; -7.23% in test [9].
For `Cc1cnn(CC2CCCN2Cc2coc(-c3ccccc3)n2)c1` (stereo unspecified), the Percent Effect was 0.182% in [1]; -11% in test [2]; -9.12% in test [3]; 16.7% in test [4]; 6.46% with Trypanosoma cruzi; 1.82% in test [5]. Besides, the Percent Effect was 1.77% in test [6]; -7.46% in the test filed under Homo sapiens; 3.23% in [7]; 5% in test [8]; -6.56% in [9].
As for `CC(C)N(C)C(=O)C1=NOC2(CCN(C(=O)c3ccccn3)C2)C1` (stereo unspecified), the Percent Effect in [1] is 3.88%; in test [2] it was 2.74%; in test [3], -0.462%; in test [4] it was 5.09%; with Trypanosoma cruzi it was -5.95%; in test [5], -3.59%. Besides, the Percent Effect in test [6] is 17.9%; in the test filed under Homo sapiens, 5.05%; in test [7] it was 5.21%; in test [8] it was 16.1%; in test [9], 2.42%.
`CCc1nc(C)c(C(=O)NCCNc2cnccn2)s1`: the Percent Effect in [1] is -1.34%; in [2], 21.1%; in test [3], -0.0117%; in test [4], -1.62%; with Trypanosoma cruzi, 1.77%; in [5] it was -1.44%. Further, the Percent Effect in test [6] was 15.8%; in the test listed under Homo sapiens it was 4.13%; in [7], 9.36%; in [8], 25.9%; in test [9], -8.55%.
For the compound `O=C(NCCCNCC1CNc2ccnn2C1)c1ccccc1` (stereo unspecified), the Percent Effect in test [1] is 0.663%; in test [2], 2.7%; in test [3], -9.29%; in test [4], -3.11%; with Trypanosoma cruzi, 0.193%; in [5] it was 4.29%. The Percent Effect in test [6] was 16.6%; in the test filed under Homo sapiens it was 9.18%; in test [7], 5.82%; in test [8], 14.6%; in test [9], -3.29%.
`Cc1cc(C)n(Cc2cccc(C(=O)NCCN3CCOCC3)c2)n1`: the Percent Effect in test [1] is 6.23%; in test [2] it was 5.2%; in test [3] it was -1.94%; in test [4] it was 1.34%; in the test with Trypanosoma cruzi, -6.59%; in [5], -6.9%. The Percent Effect is 24.3% in test [6]; 9.8% in the test listed under Homo sapiens; 5.38% in [7]; 16.1% in test [8]; -2.63% in [9].
Consider `O=C(NCCNc1ncccn1)N(Cc1ccc(F)cc1F)C1CC1`, for which the Percent Effect is -3.52% in [1]; 10.1% in test [2]; -4.4% in test [3]; 16.9% in test [4]; -2.36% with Trypanosoma cruzi; 1.52% in [5]. Also, the Percent Effect in [6] is -3.03%; in the test filed under Homo sapiens, 8.99%; in test [7] it was 2.46%; in test [8], 8.86%; in [9], -3.1%.
Turning to `Cc1cc(C)n(-c2cncc(NCCNC(=O)CC3CCCC3)n2)n1`, the Percent Effect was -5.92% in test [1]; 5.41% in [2]; 16.2% in test [3]; 27.9% in test [4]; 0.489% in the test on Trypanosoma cruzi; 1.24% in test [5]. In addition, the Percent Effect in test [6] is 8.67%; in the test listed under Homo sapiens it was -10.2%; in [7], 1.07%; in [8], 8.64%; in [9] it was -4.7%.
